# Source: publication PMC7862700, “An all-to-all approach to the identification of sequence-specific readers for epigenetic DNA modifications on cytosine”
# Experiments:
# Assay in all cases: DAPPL (digital affinity profiling via proximity ligation, sequencing); 10 mM Tris-HCl pH 7.5, 50 mM NaCl, 1 mM DTT, 4% glycerol, room temperature, 30 min; GST-TFs on glutathione beads, 16-mer random dsDNA library, 0.1% formaldehyde crosslink after washing; high values mean tight binding
# FLI1 = biological target: T1, FLI1 (Homo sapiens, UniProt Q01543 1-452); settings: protein: recombinant; tags: N-terminal GST; dsDNA, one strand shown
# T1 sequence: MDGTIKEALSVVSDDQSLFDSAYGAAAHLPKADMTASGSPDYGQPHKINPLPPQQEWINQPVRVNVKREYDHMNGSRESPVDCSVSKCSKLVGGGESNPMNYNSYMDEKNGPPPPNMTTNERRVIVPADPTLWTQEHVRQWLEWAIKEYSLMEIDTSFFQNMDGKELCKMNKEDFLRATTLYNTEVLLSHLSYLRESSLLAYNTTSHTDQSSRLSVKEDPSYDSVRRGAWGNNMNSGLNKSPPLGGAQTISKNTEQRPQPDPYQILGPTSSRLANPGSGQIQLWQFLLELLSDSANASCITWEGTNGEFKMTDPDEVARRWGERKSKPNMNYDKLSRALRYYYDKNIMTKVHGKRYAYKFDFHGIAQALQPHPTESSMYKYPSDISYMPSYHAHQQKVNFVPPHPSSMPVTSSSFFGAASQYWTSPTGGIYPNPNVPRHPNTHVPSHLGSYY
# Procedure, shortened: (§1)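 Binding signal is given per hexamer as its read frequency for a factor divided by its frequency in the tag-only sample. GST-fused human transcription factors were expressed in yeast, captured on glutathione beads, barcoded with DNA and pooled with that sample, then incubated with 200 nmole of a 16-mer random double-stranded DNA library in Tris/NaCl/DTT/glycerol buffer for 30 min at room temperature. The pools were then washed, crosslinked, proximity-ligated, amplified by PCR and sequenced on an Illumina NextSeq500.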
# ELK1 = biological target: T2, ELK1 (Homo sapiens, UniProt P19419 1-428); settings: protein: recombinant; tags: N-terminal GST; dsDNA, one strand shown
# T2 sequence: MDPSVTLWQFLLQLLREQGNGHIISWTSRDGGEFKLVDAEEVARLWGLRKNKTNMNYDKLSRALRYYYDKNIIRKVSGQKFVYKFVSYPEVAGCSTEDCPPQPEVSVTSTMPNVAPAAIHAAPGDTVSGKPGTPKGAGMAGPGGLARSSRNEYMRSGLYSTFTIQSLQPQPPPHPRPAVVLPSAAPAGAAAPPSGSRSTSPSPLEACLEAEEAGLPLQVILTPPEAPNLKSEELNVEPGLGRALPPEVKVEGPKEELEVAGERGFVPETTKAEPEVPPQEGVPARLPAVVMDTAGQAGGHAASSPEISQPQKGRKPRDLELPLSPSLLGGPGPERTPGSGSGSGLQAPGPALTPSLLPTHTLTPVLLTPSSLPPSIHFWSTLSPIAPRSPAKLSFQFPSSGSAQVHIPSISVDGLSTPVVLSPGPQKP
# Procedure, shortened: as §1
# GABPA = biological target: T3, GABPA (Homo sapiens, UniProt Q06546 1-454); settings: protein: recombinant; tags: N-terminal GST; dsDNA, one strand shown
# T3 sequence: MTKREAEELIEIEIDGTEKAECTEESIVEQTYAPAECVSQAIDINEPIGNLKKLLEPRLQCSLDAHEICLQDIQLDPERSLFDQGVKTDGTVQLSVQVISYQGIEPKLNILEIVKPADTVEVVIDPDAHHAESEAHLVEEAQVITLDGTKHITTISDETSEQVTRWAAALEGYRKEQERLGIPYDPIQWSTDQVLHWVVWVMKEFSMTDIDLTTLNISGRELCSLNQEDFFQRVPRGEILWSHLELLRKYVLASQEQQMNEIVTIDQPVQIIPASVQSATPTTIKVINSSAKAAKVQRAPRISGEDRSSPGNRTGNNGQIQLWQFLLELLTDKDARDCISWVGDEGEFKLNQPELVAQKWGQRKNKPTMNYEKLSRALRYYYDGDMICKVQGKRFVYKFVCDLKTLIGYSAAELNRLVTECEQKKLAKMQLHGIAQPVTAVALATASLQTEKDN
# Procedure, shortened: as §1
# ERG = biological target: T4, ERG (Homo sapiens, UniProt P11308 1-479); settings: protein: recombinant; tags: N-terminal GST; dsDNA, one strand shown
# T4 sequence: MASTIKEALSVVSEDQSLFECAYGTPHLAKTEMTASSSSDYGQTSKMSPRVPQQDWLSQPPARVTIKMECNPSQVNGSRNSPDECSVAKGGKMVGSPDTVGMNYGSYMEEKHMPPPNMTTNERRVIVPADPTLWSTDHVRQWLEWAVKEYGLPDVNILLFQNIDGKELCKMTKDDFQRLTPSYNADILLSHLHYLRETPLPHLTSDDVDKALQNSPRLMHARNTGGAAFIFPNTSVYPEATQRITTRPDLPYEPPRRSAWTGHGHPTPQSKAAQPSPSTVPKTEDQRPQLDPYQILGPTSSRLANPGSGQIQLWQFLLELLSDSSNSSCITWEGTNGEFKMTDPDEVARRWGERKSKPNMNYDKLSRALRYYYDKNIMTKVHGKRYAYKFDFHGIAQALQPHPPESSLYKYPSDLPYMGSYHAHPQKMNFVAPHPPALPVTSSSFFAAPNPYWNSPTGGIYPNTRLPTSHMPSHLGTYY
# Procedure, shortened: as §1
# ELF1 = ELF1 (Homo sapiens, UniProt P32519 1-619); settings: protein: recombinant; tags: N-terminal GST; dsDNA, one strand shown
# Sequence of ELF1 (P32519 whole entry): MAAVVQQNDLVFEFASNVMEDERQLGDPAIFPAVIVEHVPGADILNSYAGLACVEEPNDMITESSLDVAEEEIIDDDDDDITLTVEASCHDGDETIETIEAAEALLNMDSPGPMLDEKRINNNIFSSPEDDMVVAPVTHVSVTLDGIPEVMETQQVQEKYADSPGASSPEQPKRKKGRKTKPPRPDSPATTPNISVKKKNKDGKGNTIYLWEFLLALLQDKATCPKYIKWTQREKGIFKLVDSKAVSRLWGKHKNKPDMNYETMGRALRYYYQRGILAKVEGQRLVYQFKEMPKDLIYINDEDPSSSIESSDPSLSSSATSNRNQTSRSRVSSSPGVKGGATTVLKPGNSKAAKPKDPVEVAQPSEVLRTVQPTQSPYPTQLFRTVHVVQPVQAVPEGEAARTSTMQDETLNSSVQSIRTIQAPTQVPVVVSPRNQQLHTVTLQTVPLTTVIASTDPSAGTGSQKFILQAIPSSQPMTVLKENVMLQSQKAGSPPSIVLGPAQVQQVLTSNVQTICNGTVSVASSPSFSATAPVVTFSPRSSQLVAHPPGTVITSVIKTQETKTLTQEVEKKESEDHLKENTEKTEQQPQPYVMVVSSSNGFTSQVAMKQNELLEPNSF
# Procedure, shortened: as §1
# EHF = biological target: T5, EHF (Homo sapiens, UniProt Q9NZC4 1-300); settings: protein: recombinant; tags: N-terminal GST; dsDNA, one strand shown
# T5 sequence: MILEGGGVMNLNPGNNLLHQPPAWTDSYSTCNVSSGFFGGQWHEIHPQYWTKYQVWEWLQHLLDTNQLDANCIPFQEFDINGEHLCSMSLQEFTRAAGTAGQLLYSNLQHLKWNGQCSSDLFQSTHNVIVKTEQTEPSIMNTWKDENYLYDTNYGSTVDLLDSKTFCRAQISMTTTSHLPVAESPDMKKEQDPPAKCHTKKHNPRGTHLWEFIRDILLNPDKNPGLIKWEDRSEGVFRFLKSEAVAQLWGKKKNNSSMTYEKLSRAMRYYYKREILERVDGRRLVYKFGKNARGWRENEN
# Procedure, shortened: as §1
# SPI1 = SPI1 (Homo sapiens, UniProt P17947 1-270); settings: protein: recombinant; tags: N-terminal GST; dsDNA, one strand shown
# Procedure, shortened: as §1
# SPIB = SPIB (Homo sapiens, UniProt Q01892 1-262); settings: protein: recombinant; tags: N-terminal GST; dsDNA, one strand shown
# Sequence of SPIB (Q01892 whole entry): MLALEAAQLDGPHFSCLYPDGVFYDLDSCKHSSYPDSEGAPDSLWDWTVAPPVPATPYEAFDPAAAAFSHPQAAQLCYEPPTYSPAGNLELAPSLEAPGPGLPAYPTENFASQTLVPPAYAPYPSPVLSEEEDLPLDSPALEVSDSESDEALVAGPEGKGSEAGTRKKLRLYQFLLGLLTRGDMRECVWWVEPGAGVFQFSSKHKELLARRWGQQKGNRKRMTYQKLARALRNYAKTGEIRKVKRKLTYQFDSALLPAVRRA
# Procedure, shortened: as §1
# ELK3 = biological target: T6, ELK3 (Homo sapiens, UniProt P41970 1-407); settings: protein: recombinant; tags: N-terminal GST; dsDNA, one strand shown
# T6 sequence: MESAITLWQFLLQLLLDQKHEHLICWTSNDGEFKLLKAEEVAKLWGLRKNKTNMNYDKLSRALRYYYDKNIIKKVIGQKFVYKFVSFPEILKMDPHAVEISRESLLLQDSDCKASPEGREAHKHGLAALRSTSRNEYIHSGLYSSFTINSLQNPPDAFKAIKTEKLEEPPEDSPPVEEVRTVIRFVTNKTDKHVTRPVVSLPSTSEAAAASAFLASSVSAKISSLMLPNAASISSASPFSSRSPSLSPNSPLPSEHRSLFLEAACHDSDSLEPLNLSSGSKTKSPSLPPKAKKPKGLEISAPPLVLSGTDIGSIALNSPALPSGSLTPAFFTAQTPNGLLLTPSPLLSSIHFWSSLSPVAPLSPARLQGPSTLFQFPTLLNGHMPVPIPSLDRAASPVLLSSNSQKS
# Procedure, shortened: as §1
# FEV = biological target: T7, FEV (Homo sapiens, UniProt Q99581 1-238); settings: protein: recombinant; tags: N-terminal GST; dsDNA, one strand shown
# T7 sequence: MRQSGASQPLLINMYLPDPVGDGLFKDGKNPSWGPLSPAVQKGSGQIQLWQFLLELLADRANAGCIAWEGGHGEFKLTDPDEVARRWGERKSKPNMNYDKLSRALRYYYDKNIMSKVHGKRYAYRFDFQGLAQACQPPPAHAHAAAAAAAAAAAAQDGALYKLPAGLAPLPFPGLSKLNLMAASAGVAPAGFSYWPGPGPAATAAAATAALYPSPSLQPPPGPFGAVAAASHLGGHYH
# Procedure, shortened: as §1
# ETV5 = ETV5 (Homo sapiens, UniProt P41161 1-510); settings: protein: recombinant; tags: N-terminal GST; dsDNA, one strand shown
# Sequence of ETV5 (P41161 whole entry): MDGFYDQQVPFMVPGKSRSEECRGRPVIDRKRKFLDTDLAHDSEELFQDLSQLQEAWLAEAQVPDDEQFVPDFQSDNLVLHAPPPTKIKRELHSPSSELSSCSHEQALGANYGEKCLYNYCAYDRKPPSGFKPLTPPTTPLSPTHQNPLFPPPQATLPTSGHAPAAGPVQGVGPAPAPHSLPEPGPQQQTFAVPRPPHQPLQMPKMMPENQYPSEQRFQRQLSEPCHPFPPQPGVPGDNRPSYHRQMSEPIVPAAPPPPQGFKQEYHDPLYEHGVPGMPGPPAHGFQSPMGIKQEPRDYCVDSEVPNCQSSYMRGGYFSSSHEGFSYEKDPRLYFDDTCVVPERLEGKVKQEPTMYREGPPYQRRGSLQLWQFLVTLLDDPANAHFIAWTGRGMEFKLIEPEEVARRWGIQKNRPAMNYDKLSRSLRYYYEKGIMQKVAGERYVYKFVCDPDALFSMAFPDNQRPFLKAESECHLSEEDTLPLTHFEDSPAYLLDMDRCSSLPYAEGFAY
# Procedure, shortened: as §1
# HSF1 = HSF1 (Homo sapiens, UniProt Q00613 1-529); settings: protein: recombinant; tags: N-terminal GST; chain copies: 3; dsDNA, one strand shown
# Sequence of HSF1 (Q00613 whole entry): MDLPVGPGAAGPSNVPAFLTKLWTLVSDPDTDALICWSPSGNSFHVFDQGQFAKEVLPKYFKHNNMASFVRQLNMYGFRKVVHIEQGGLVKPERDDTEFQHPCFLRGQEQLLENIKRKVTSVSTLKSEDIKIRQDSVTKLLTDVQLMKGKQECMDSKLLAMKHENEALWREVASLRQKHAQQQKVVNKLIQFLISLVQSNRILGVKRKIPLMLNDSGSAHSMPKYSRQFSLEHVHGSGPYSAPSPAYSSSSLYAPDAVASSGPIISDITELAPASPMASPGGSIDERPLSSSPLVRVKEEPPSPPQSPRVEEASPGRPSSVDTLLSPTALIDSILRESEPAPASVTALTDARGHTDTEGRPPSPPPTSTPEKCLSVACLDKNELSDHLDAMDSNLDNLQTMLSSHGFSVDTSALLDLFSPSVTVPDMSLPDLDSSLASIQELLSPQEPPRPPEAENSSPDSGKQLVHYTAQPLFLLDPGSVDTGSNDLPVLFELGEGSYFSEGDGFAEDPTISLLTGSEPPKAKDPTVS
# Procedure, shortened: as §1
# SPIC = biological target: T8, SPIC (Homo sapiens, UniProt Q8N5J4 1-248); settings: protein: recombinant; tags: N-terminal GST; dsDNA, one strand shown
# T8 sequence: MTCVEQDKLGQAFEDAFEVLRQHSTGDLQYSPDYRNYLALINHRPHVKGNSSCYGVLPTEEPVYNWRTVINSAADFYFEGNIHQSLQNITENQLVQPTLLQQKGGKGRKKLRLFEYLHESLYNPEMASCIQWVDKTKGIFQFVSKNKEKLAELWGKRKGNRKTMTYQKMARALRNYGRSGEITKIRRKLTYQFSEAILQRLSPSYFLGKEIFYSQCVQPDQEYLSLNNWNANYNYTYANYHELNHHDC
# Procedure, shortened: as §1
# ELF4 = ELF4 (Homo sapiens, UniProt Q99607 1-663); settings: protein: recombinant; tags: N-terminal GST; dsDNA, one strand shown
# Sequence of ELF4 (Q99607 whole entry): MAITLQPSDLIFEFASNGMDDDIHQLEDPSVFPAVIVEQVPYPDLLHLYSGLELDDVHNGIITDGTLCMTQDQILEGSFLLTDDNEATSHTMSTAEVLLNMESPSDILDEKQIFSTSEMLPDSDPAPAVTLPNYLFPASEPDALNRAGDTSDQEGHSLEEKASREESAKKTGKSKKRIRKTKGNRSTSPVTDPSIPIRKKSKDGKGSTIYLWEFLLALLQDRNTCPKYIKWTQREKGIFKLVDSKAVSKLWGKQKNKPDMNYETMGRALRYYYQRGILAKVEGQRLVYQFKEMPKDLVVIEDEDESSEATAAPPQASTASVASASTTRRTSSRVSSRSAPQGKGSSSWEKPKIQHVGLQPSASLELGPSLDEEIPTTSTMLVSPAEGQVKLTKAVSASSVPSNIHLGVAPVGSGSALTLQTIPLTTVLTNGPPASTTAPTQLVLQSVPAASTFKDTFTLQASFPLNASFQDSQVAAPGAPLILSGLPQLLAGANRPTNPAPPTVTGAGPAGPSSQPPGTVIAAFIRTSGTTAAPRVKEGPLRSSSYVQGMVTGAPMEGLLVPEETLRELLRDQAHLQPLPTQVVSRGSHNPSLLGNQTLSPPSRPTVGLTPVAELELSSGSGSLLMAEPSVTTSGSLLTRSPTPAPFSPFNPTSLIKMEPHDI
# Procedure, shortened: as §1
# ELK4 = biological target: T9, ELK4 (Homo sapiens, UniProt P28324-2 1-405); settings: protein: recombinant; tags: N-terminal GST; dsDNA, one strand shown
# T9 sequence: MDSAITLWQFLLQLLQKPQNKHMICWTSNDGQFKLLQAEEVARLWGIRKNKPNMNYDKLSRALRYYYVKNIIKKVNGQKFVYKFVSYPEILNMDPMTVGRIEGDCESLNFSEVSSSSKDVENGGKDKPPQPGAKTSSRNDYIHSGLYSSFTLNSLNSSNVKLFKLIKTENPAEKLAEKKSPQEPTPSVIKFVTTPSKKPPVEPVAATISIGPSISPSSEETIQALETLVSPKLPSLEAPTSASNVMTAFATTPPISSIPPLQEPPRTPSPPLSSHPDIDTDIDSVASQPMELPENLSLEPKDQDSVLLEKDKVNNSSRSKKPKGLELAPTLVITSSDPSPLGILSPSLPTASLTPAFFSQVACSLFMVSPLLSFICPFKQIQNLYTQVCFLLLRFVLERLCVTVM
# Procedure, shortened: as §1
# ETV2 = biological target: T10, ETV2 (Homo sapiens, UniProt O00321 1-342); settings: protein: recombinant; tags: N-terminal GST; dsDNA, one strand shown
# T10 sequence: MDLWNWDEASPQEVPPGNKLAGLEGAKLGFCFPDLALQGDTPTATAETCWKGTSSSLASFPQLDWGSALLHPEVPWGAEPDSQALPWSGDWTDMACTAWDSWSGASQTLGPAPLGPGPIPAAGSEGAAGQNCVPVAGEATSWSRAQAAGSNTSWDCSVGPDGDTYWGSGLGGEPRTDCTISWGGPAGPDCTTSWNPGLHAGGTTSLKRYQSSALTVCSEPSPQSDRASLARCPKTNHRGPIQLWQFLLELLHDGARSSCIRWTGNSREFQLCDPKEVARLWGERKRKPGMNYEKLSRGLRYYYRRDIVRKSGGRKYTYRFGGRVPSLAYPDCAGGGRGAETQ
# Procedure, shortened: as §1
# ELF3 = biological target: T11, ELF3 (Homo sapiens, UniProt P78545 1-371); settings: protein: recombinant; tags: N-terminal GST; dsDNA, one strand shown
# T11 sequence: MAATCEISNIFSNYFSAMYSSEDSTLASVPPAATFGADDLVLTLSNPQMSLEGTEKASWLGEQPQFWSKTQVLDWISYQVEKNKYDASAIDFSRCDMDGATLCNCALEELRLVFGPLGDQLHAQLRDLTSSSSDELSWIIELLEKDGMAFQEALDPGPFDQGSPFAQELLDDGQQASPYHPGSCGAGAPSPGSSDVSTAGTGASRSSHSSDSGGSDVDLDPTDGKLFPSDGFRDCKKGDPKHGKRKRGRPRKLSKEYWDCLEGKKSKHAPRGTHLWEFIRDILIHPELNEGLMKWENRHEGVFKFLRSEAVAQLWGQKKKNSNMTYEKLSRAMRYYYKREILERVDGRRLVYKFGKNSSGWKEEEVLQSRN
# Procedure, shortened: as §1
# CRX = CRX (Homo sapiens, UniProt O43186 1-299); settings: protein: recombinant; tags: N-terminal GST; dsDNA, one strand shown
# Sequence of CRX (O43186 whole entry): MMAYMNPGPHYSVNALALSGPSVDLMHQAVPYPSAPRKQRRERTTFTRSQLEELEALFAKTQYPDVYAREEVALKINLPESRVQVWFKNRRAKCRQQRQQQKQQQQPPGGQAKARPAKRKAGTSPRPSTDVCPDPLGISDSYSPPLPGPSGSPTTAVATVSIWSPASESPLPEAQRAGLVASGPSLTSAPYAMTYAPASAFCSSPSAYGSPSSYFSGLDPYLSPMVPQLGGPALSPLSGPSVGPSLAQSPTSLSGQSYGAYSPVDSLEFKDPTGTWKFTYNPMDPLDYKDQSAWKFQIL
# Procedure, shortened: as §1
# ETV1 = ETV1 (Homo sapiens, UniProt P50549 1-477); settings: protein: recombinant; tags: N-terminal GST; dsDNA, one strand shown
# Sequence of ETV1 (P50549 whole entry): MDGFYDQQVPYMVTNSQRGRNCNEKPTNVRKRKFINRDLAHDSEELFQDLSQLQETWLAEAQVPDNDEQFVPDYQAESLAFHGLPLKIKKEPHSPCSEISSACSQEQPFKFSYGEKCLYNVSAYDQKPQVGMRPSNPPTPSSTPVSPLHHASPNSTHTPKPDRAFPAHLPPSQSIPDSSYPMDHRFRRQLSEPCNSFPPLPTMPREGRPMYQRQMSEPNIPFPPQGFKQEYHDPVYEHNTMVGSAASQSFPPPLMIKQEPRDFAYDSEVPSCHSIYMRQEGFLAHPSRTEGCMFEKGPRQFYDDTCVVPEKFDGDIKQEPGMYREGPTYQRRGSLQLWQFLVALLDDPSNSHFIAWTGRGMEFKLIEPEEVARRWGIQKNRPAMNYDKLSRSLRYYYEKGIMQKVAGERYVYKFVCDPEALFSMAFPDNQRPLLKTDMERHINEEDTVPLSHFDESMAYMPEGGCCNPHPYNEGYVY
# Procedure, shortened: as §1
sequence,measurement,setting,value
ATCCTA,binding signal,FLI1,"1.54 fold enrichment (6-mer frequency, TF over GST control)"
same,binding signal,ELK1,"1.34 fold enrichment (6-mer frequency, TF over GST control)"
same,binding signal,GABPA,"1.37 fold enrichment (6-mer frequency, TF over GST control)"
same,binding signal,ERG,"1.4 fold enrichment (6-mer frequency, TF over GST control)"
same,binding signal,ELF1,"1.37 fold enrichment (6-mer frequency, TF over GST control)"
same,binding signal,EHF,"1.3 fold enrichment (6-mer frequency, TF over GST control)"
same,binding signal,SPI1,"1.27 fold enrichment (6-mer frequency, TF over GST control)"
same,binding signal,SPIB,"1.48 fold enrichment (6-mer frequency, TF over GST control)"
same,binding signal,ELK3,"1.43 fold enrichment (6-mer frequency, TF over GST control)"
same,binding signal,FEV,"1.32 fold enrichment (6-mer frequency, TF over GST control)"
same,binding signal,ETV5,"1.37 fold enrichment (6-mer frequency, TF over GST control)"
same,binding signal,HSF1,"1.61 fold enrichment (6-mer frequency, TF over GST control)"
same,binding signal,SPIC,"1.44 fold enrichment (6-mer frequency, TF over GST control)"
same,binding signal,ELF4,"1.32 fold enrichment (6-mer frequency, TF over GST control)"
same,binding signal,ELK4,"1.26 fold enrichment (6-mer frequency, TF over GST control)"
same,binding signal,ETV2,"1.41 fold enrichment (6-mer frequency, TF over GST control)"
same,binding signal,ELF3,"1.24 fold enrichment (6-mer frequency, TF over GST control)"
same,binding signal,CRX,"2.19 fold enrichment (6-mer frequency, TF over GST control)"
same,binding signal,ETV1,"1.32 fold enrichment (6-mer frequency, TF over GST control)"
